In publication PMC5540273 (PLoS ONE, 2017):

What was measured:
Conditions in all cases: concentration: 1 μM,replicates: in singlicate; n = 1
PIP5K1A = test system: PIP5K1A
PIP5K1C = test system: PIP5K1C
PIP5K2B = test system: PIP5K2B
PIP5K2C = test system: T1, PIP5K2C
T1 construct: gene PIP4K2C

PKAC-alpha = test system: T2, PKAC-alpha
T2 construct: gene PRKACA

PKAC-beta = test system: T3, PKAC-beta
T3 construct: gene PRKACB

PKMYT1 = test system: PKMYT1
PKN1 = test system: PKN1
PKN2 = test system: PKN2
PLK1 = test system: PLK1
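Further: KINOMEscan kinase panel screen.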

Compound	%Inh (PIP5K1A)	%Inh (PIP5K1C)	%Inh (PIP5K2B)	%Inh (PIP5K2C)	%Inh (PKAC-alpha)	%Inh (PKAC-beta)	%Inh (PKMYT1)	%Inh (PKN1)	%Inh (PKN2)	%Inh (PLK1)
C[C@@H]1CNc2c(sc3ccc4nc(-c5ccc(O)cc5)ccc4c23)C(=O)N1	3%	18%	78%	13%	4%	5%	2%	0%	16%	0%
COc1cc2ncn(-c3cc(OCC4CCCCC4)c(C(N)=O)s3)c2cc1OC [GSK204559]	0%	61%	12%	11%	9%	0%	2%	24%	0%	–
CCn1c(-c2nonc2N)nc2cncc(Br)c21 [SB-738004]	54%	53%	28%	38%	11%	0%	6%	0%	4%	18%
CCN1CCN(CCCC(=O)Nc2n[nH]c3nc(-c4ccc(O)cc4)c(Br)cc23)CC1 [SB-731579]	12%	30%	0%	24%	0%	0%	0%	0%	6%	0%
O=C(Nc1cccc(Oc2ccc3nccn3n2)c1)Nc1cccc(C(F)(F)F)c1	6%	37%	14%	35%	66%	63%	0%	0%	31%	38%
O=C(Nc1cccc(C(F)(F)F)c1)c1cccc(Oc2ccc3nccn3n2)c1	0%	17%	14%	10%	17%	7%	9%	81%	0%	50%
OCCn1cc(-c2cnc3nnn(Cc4ccc5ncccc5c4)c3n2)cn1	1%	3%	0%	0%	0%	0%	0%	0%	0%	0%
CC(=O)Nc1nc2cnc(Nc3cc(NC(=O)c4cccc(CC(C)(C)C#N)c4)ccc3C)nc2s1	0%	4%	33%	53%	13%	0%	20%	21%	0%	7%
COc1cc(Nc2nccc(N3CCC(NC(=O)c4cccc(C#N)c4)C3)n2)cc(OC)c1OC (stereo not drawn) [GSK1379751]	0%	47%	0%	94.5%	0%	0%	0%	0%	0%	0%
Cl.c1ccc(Oc2ccc(Nc3ccnc4cc(-c5ccc(CN6CCNCC6)o5)ccc34)cc2)nc1 [GW567142]	0%	34%	0%	23%	0%	0%	0%	10%	0%	22%
COc1cccc(CNC(=O)NC2CCN(c3ccnc(Nc4cc(OC)c(OC)c(OC)c4)n3)C2)c1 (stereo not drawn) [GSK1379765]	52%	68%	14%	90.3%	0%	0%	8%	36%	0%	0%
Cn1ccc2ncnc(Oc3ccc(NC(=O)Nc4cccc(C(F)(F)F)c4)c(Cl)c3)c21	0%	48%	2%	0%	0%	0%	0%	0%	0%	0%
Cn1ccc2ncnc(Oc3ccc(NC(=O)Nc4cc(C(C)(C)C)on4)c(Cl)c3)c21	14%	0%	38%	0%	0%	0%	0%	0%	0%	0%
COc1ccc(Nc2nccc(N3CCC(NC(=O)c4cccc(C#N)c4)C3)n2)cc1 (stereo not drawn) [GSK1379730]	4%	35%	0%	23%	12%	9%	0%	37%	0%	0%
Cc1ccc(Nc2ccnc(Nc3ccc4c(c3)CS(=O)(=O)C4)n2)cc1O.Cl [GW579362]	29%	39%	80%	90%	7%	0%	0%	11%	0%	0%
CN(c1ccc2c(c1)nc(NCc1ccc(F)cc1)n2C)c1ccnc(Nc2ccc(CS(C)(=O)=O)cc2)n1.Cl [GW813244]	12%	0%	26%	52%	24%	14%	4%	18%	4%	0%
Cc1nnc(-c2ccc3occ(-c4ccc(S(C)=O)cc4)c3n2)o1 (stereo not drawn)	9%	10%	0%	43%	0%	0%	64%	0%	0%	0%
COC(=O)Nc1nc2cc(Oc3ccc(NC(=O)Nc4cc(C(F)(F)F)ccc4Cl)cc3)ccc2[nH]1.Cl [GW697465]	56%	63%	15%	53%	0%	0%	0%	0%	0%	0%
O=C(Nc1ccccc1)c1cccc(Oc2ccc3nccn3n2)c1	0%	23%	15%	14%	5%	0%	0%	26%	29%	36%
COC(=O)c1cccc(NC(=O)NC2CCN(c3ccnc(NCc4ccc(F)cc4)n3)CC2)c1 [GSK1379860]	0%	20%	19%	2%	0%	0%	0%	32%	0%	0%
CNC(=O)c1ccccc1Nc1nc(Nc2cccc(CS(C)(=O)=O)c2)ncc1C.O=CO [GSK1520489]	55%	52%	84%	79%	11%	28%	84%	56%	2%	97.9%
Cl.Cl.NC[C@H](CC1CCCCC1)NC(=O)c1ccc(-c2ccnc3[nH]ccc23)s1 [GSK1581428]	47%	41%	75%	25%	99.7%	99.9%	0%	52%	99%	2%
